In the supplement of paper PMC10849652:
Of roughly 8,800 targets only a part is listed; those with a hit were picked by preference. About 0.5% of all pairs of compound and target were hits. A number with no mark means an inactive call.

Legend:
Assay in all cases: log2 fold change, soluble protein after heating vs DMSO (PISA); higher = thermal stabilisation; K562 lysate, 10 uM; active = over 0.2 and 3.5 SD of the protein, either way, in both replicates (recomputed)
[1] = compound: CCCS(=O)(=O)Nc1ccc(F)c(C(=O)c2c[nH]c3ncc(-c4ccc(Cl)cc4)cc23)c1F [vemurafenib]
Method in brief: (§1)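 K562 pellets were dounce-homogenised in PBS pH 7.4 with 1 mM MgCl2, and the crude extract at 1 mg/mL protein was treated with 10 μM compound for 30 min. Aliquots were heated for 3 min across 48°C-58°C, pooled, and brought to 0.5% NP-40 at 4°C; soluble protein was the supernatant after 21,000xg for 90 min. Soluble protein was quantified by TMTpro 16plex LC-MS/MS with channel sums equalised, and reported as log2 fold change in thermal stability against DMSO controls, with values from duplicates.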

[2] = compound: CCCS(=O)(=O)Nc1ccc(F)c(C(=O)c2c[nH]c3ncc(Cl)cc23)c1F
Method in brief: as §1

[3] = compound: CCN(CCCOc1ccc2c(Nc3cc(CC(=O)Nc4cccc(F)c4)[nH]n3)ncnc2c1)CCOP(=O)(O)O [barasertib]
Method in brief: as §1

[4] = compound: CC[C@@H]1C(=O)N(C)c2cnc(Nc3ccc(C(=O)NC4CCN(C)CC4)cc3OC)nc2N1C1CCCC1
Method in brief: as §1

[5] = compound: CC[C@@H]1C(=O)N(C)c2cnc(Nc3ccc(C(=O)N[C@H]4CC[C@H](N5CCN(CC6CC6)CC5)CC4)cc3OC)nc2N1C(C)C [volasertib]
Method in brief: as §1

[6] = compound: CCn1c(C(=O)N(C2CC2)C2CC2)cc2c3c(ncn3C)c(Nc3cc(C)n(C)n3)nc21
Method in brief: as §1

[7] = compound: CCn1cc(-c2ccnc3[nH]c(-c4cccc(CN(C)C)c4)cc23)c(-c2ccc(NC(=O)N(C)C)cc2)n1
Method in brief: as §1

[8] = compound: CN1CCC(CNc2ccc3ncc(-c4cccc(OC(F)(F)F)c4)n3n2)CC1
Method in brief: as §1

[9] = compound: CN1CCN(CCOc2cc(OC3CCOCC3)c3c(Nc4c(Cl)ccc5c4OCO5)ncnc3c2)CC1 [saracatinib]
Method in brief: as §1

[10] = compound: CN1CCN(c2nc(C3=C(c4c[nH]c5ccccc45)C(=O)NC3=O)c3ccccc3n2)CC1 [sotrastaurin]
Method in brief: as §1

[11] = compound: CN1CC[C@H](c2c(O)cc(O)c3c(=O)cc(-c4ccccc4Cl)oc23)[C@H](O)C1 [alvocidib]
Method in brief: as §1

[12] = compound: CN1CCc2c(c3ccccc3n2Cc2ccc(C(=O)NO)cc2)C1 [Tubastatin A]
Method in brief: as §1

[13] = compound: CNC(=O)C1=CC=CC=C1NC2=NC(=NC=C2Cl)NC3=C(C=C(C=C3)N4CCOCC4)OC
Method in brief: as §1

[14] = compound: CNC(=O)c1ccc(Nc2ncc(C(F)(F)F)c(NCc3nccnc3N(C)S(C)(=O)=O)n2)cc1 [defactinib]
Method in brief: as §1

[15] = compound: CNc1nc(-c2ccc3c(N)n[nH]c3c2)cc(N2C[C@@H](C(=O)NC3CCCCC3)CC[C@H]2C)n1
Method in brief: as §1

[16] = compound: COC(=O)N[C@@H](C)CNc1nccc(-c2cn(C(C)C)nc2-c2cc(Cl)cc(NS(C)(=O)=O)c2F)n1 [encorafenib]
Method in brief: as §1

[17] = compound: COC(=O)[C@H](CCSC)NC(=O)C1=C(C=C(C=C1)NC[C@H](CS)N)C2=CC=CC=C2
Method in brief: as §1

[18] = compound: COc1cc(Nc2ncc3c(n2)-c2ccc(Cl)cc2C(c2c(F)cccc2OC)=NC3)ccc1C(=O)O [alisertib]
Method in brief: as §1

[19] = compound: COc1cc2nc(-c3cc(F)ccc3O)nc(N[C@@H]3CNC[C@H]3C(C)(C)O)c2cc1OC
Method in brief: as §1

[20] = compound: COc1cc2ncnc(Nc3ccc(F)c(Cl)c3)c2cc1OCCCN1CCOCC1 [gefitinib]
Method in brief: as §1

Sequence of UniProt P52655 (P52655 whole entry, looked up): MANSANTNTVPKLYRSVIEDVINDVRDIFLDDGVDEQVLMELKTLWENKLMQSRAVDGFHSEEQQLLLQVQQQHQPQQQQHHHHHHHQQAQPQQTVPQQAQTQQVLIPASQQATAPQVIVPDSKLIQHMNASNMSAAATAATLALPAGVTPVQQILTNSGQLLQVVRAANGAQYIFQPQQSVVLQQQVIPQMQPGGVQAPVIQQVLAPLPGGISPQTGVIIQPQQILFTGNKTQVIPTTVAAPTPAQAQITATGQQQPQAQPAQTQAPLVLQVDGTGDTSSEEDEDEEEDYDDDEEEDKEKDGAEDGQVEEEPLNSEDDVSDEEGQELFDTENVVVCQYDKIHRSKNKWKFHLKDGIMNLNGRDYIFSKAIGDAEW
Sequence of UniProt Q7Z4H7 (Q7Z4H7 whole entry, looked up): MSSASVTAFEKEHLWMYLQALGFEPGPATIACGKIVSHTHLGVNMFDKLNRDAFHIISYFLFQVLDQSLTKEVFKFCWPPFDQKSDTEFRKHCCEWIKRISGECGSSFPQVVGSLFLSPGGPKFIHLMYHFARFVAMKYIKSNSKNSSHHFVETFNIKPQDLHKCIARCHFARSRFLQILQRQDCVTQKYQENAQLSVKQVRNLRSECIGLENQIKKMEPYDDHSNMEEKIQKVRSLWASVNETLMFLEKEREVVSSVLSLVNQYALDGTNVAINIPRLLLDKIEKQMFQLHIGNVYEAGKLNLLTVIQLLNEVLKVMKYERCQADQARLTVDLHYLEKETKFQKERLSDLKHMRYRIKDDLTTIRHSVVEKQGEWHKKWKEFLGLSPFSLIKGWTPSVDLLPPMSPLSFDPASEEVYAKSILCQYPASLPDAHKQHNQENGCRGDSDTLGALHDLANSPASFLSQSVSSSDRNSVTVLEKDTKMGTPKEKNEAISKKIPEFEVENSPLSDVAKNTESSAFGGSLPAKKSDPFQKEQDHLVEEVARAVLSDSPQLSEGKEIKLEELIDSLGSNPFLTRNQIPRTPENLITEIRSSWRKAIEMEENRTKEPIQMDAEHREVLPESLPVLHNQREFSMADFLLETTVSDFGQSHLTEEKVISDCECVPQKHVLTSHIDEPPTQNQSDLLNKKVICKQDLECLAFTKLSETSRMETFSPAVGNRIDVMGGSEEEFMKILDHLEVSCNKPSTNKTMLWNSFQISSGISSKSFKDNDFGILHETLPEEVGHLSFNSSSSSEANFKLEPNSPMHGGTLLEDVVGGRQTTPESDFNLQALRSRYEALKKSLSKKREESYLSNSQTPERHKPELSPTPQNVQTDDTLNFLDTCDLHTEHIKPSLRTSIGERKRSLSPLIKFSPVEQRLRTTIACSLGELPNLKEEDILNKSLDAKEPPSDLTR
Sequence of UniProt P14866 (P14866 whole entry, looked up): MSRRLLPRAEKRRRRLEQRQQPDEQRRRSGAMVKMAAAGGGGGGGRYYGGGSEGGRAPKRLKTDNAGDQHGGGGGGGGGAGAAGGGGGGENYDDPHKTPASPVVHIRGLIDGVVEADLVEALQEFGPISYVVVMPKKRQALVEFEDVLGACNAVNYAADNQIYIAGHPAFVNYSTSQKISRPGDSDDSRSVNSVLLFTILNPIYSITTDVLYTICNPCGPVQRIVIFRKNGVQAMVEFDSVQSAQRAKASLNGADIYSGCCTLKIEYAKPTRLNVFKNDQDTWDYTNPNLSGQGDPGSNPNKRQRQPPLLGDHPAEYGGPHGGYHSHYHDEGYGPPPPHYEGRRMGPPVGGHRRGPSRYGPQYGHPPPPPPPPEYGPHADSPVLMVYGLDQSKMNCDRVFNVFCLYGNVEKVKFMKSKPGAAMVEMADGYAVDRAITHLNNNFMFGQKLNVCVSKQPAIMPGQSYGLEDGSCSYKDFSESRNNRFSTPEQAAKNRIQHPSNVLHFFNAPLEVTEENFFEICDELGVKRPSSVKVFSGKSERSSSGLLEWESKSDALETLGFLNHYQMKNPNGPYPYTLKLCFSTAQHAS
Sequence of UniProt P41229 (P41229 whole entry, looked up): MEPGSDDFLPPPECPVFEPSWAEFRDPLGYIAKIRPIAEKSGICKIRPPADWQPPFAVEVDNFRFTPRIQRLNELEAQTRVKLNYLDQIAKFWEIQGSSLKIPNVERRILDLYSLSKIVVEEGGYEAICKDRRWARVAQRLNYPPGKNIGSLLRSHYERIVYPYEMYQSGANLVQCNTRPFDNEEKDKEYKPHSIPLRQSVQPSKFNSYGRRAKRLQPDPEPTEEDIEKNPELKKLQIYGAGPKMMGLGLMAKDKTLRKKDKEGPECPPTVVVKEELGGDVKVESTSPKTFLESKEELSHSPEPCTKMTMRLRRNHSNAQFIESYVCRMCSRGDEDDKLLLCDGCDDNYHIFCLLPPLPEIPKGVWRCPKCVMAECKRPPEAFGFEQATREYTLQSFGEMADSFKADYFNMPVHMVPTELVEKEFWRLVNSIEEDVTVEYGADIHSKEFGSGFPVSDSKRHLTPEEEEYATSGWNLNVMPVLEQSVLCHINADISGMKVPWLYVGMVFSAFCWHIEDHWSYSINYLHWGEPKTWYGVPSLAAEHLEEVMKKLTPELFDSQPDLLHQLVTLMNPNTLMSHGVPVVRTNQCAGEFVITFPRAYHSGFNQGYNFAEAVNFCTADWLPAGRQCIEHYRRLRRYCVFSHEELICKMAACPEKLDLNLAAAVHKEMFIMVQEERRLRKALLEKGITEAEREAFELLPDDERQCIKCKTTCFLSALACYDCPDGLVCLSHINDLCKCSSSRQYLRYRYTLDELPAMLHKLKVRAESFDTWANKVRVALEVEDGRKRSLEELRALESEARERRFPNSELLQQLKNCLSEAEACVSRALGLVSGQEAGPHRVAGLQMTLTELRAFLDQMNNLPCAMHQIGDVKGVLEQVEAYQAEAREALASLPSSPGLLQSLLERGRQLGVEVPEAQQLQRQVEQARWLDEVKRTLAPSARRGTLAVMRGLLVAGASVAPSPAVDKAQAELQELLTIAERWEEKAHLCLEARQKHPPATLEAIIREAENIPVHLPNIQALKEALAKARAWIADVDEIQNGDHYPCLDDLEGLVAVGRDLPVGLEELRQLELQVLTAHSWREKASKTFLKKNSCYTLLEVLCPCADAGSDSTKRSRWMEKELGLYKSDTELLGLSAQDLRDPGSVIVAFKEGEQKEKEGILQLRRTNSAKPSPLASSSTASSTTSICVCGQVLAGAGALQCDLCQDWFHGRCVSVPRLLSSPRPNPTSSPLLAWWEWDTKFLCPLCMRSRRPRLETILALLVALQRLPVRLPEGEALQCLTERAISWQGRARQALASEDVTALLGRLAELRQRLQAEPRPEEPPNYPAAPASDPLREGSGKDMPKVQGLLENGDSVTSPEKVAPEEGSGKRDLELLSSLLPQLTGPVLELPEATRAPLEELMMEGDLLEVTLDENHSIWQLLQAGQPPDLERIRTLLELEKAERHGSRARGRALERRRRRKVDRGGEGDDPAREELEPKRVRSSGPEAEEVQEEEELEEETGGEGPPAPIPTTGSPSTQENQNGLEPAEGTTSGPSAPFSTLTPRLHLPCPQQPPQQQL
Sequence of UniProt P13598 (P13598 whole entry, looked up): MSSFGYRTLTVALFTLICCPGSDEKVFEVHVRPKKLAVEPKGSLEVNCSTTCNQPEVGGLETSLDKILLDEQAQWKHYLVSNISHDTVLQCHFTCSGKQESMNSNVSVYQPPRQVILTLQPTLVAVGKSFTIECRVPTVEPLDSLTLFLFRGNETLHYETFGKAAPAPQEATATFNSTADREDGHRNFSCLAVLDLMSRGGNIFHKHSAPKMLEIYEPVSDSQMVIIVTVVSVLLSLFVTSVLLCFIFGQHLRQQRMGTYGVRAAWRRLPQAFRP
Sequence of UniProt Q9NVX0 (Q9NVX0 whole entry, looked up): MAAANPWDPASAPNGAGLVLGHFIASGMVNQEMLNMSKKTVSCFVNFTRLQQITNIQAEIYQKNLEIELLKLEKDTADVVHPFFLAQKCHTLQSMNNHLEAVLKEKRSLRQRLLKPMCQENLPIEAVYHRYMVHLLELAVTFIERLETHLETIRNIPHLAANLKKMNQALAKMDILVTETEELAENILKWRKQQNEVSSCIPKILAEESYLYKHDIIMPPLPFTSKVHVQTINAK
Sequence of UniProt Q13478 (Q13478 whole entry, looked up): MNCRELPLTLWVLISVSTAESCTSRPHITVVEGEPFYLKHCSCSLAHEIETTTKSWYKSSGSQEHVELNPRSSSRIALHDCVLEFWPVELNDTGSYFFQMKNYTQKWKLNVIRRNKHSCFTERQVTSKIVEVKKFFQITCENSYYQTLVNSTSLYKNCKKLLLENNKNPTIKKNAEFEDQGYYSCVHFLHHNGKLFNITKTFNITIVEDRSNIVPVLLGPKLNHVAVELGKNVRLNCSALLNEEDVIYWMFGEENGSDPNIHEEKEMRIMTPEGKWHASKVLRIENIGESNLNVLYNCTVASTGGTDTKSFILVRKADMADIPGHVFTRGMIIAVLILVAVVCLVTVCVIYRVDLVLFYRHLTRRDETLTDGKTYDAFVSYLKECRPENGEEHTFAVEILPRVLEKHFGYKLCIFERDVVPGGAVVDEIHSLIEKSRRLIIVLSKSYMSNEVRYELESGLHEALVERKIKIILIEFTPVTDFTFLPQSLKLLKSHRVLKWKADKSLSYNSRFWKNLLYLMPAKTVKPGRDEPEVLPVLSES
Sequence of UniProt Q9H4A5 (Q9H4A5 whole entry, looked up): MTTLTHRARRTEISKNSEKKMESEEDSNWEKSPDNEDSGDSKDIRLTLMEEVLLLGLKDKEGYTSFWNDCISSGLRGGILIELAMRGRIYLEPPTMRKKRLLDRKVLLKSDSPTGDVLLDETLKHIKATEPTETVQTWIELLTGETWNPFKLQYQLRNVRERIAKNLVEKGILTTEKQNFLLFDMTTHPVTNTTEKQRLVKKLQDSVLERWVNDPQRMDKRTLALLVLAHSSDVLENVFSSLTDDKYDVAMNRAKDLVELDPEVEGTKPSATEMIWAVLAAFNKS
Sequence of UniProt Q96AB3 (Q96AB3 whole entry, looked up): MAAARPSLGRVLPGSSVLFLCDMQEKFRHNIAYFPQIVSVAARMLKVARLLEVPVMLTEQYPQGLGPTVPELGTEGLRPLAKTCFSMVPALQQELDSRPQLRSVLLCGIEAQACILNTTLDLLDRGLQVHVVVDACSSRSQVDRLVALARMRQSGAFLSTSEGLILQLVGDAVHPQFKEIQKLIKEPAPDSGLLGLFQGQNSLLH

| Target | log2 fold change [1] | log2 fold change [2] | log2 fold change [3] | log2 fold change [4] | log2 fold change [5] | log2 fold change [6] | log2 fold change [7] | log2 fold change [8] | log2 fold change [9] | log2 fold change [10] | log2 fold change [11] | log2 fold change [12] | log2 fold change [13] | log2 fold change [14] | log2 fold change [15] | log2 fold change [16] | log2 fold change [17] | log2 fold change [18] | log2 fold change [19] | log2 fold change [20] |
| --- | --- | --- | --- | --- | --- | --- | --- | --- | --- | --- | --- | --- | --- | --- | --- | --- | --- | --- | --- | --- |
| HAUS6 (UniProt Q7Z4H7) | 0.004 | 0.092 | 0.025 | 0.012 | -0.068 | 0.015 | -0.063 | 0.014 | 0.01 | 0.022 | -0.043 | -0.084 | 0.008 | 0.031 | -0.004 | 0.031 | -0.025 | 0.03 | 0.019 | 0.017 |
| KDM5C (UniProt P41229) | 0.001 | 0.036 | 0.096 | -0.031 | 0.004 | -0.001 | -0.028 | -0.059 | 0.008 | 0.019 | -0.02 | -0.115 | 0.059 | -0.009 | 0.04 | -0.018 | 0.176 | -0.01 | 0.09 | -0.013 |
| HMGN4 (UniProt O00479) | -0.015 | 0.016 | -0.003 | 0.453 | 0.003 | 0.022 | 1.29 (active) | -0.595 | -0.173 | -0.099 | 0.581 | -0.001 | 0.01 | 0.122 | 0.235 | -0.072 | -0.046 | -0.074 | -0.036 | 0.111 |
| HNRNPL (UniProt P14866) | 0.01 | 0.023 | 0.021 | -0.052 | -0.047 | 0.061 | -0.012 | -0.056 | 0.017 | 0.023 | 0.035 | -0.174 | 0.016 | 0.015 | -0.02 | 0 | 0.073 | -0.026 | -0.007 | -0.019 |
| HEATR3 (UniProt Q7Z4Q2) | 0.025 | 0.026 | 0.026 | -0.048 | -0.028 | 0.032 | -0.064 | -0.089 | -0.019 | 0.026 | 0.007 | -0.129 | 0.02 | 0.012 | 0 | 0.014 | 0.116 | 0.018 | -0.046 | 0.003 |
| IL18R1 (UniProt Q13478) | 0.074 | -0.026 | 0.061 | 0.087 | 0.044 | -0.184 | -0.284 | 0.085 | 0.023 | -0.064 | -0.148 | 0.008 | -0.106 | -0.322 | 0.056 | 0.116 | 0.142 | -0.098 | -0.014 | -0.039 |
| IRAK4 (UniProt Q9NWZ3) | -0.028 | -0.005 | 0.107 | -0.085 | -0.022 | 0.063 | 0.001 | 0.19 | 0.045 | -0.022 | 0.01 | -0.083 | 0.261 (active) | 0.145 | -0.018 | -0.032 | 0.032 | 0.006 | 0.111 | 0.045 |
| HDHD5 (UniProt Q9BXW7) | -0.033 | 0.043 | -0.137 | -0.076 | -0.02 | 0.01 | 0 | 0.011 | -0.06 | 0.05 | -0.097 | -0.078 | 0.041 | -0.069 | 0.034 | 0.026 | 0.024 | 0.031 | 0.012 | -0.063 |
| HAUS8 (UniProt Q9BT25) | -0.042 | 0.04 | -0.05 | -0.049 | 0.037 | -0.005 | -0.048 | 0.029 | 0.031 | -0.001 | 0.067 | -0.173 | -0.012 | -0.06 | 0.064 | 0.063 | -0.004 | -0.063 | -0.075 | -0.031 |
| ISOC2 (UniProt Q96AB3) | 0.048 | 0.033 | -0.12 | 0.096 | 0.013 | -0.043 | 0.02 | -0.08 | -0.047 | 0.002 | 0.004 | -0.017 | 0.076 | 0.121 | -0.024 | 0.014 | 0.122 | 0.022 | 0.043 | -0.045 |
| GOLPH3L (UniProt Q9H4A5) | 0.068 | 0.025 | 0.033 | -0.055 | -0.023 | 0.048 | -0.034 | -0.08 | 0.046 | -0.092 | 0.018 | -0.083 | -0.005 | -0.077 | 0.008 | 0.063 | -0.395 (active) | 0.026 | -0.059 | 0.018 |
| HAUS2 (UniProt Q9NVX0) | -0.076 | -0.005 | 0.097 | 0.018 | 0.038 | 0.036 | 0.141 | -0.089 | 0.048 | -0.007 | 0.069 | -0.079 | 0.041 | -0.171 | -0.047 | 0.088 | 0.043 | -0.037 | 0.014 | -0.049 |
| IMMT (UniProt Q16891) | -0.016 | -0.006 | 0.004 | -0.046 | 0.015 | 0.015 | -0.005 | -0.212 (active) | 0.01 | -0.012 | 0.031 | -0.079 | -0.03 | 0.019 | -0.041 | 0.014 | -0.045 | 0.034 | -0.145 | -0.022 |
| GTF2A1 (UniProt P52655) | -0.028 | 0.01 | 0.018 | 0.042 | 0.035 | 0.015 | 0.033 | -0.042 | -0.004 | 0.024 | 0.165 | 0.006 | -0.047 | 0.033 | 0.048 | -0.005 | -0.026 | -0.029 | -0.024 | 0.008 |
| ICAM2 (UniProt P13598) | -0.036 | 0.016 | 0.018 | 0.03 | 0.015 | -0.017 | 0.426 (active) | -0.031 | 0.004 | -0.035 | 0.078 | 0.017 | 0.032 | 0.039 | -0.019 | -0.026 | -0.065 | -0.016 | 0.009 | -0.02 |
| HIST2H2AA3 (UniProt Q6FI13) | -0.078 | 0.028 | -0.012 | -0.007 | -0.006 | 0.012 | 0.694 (active) | -0.217 | -0.034 | -0.116 | 0.202 | 0.092 | -0.002 | -0.032 | 0.277 | -0.027 | 0.086 | -0.097 | -0.027 | -0.086 |
